CYP2C19 activ: human CYP2C19 activators, primary screen, biochemical, luminescence. 96,000 tested, under 10 active. recombinant CYP2C19, luciferin-H EGE luminescence; active compounds read high; 0 = fully inhibited enzyme, 1 = untreated enzyme. activation factor at 5 µM. AID 1025, 2008;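 active = activation factor of at least 2 at 5 µM in the primary screen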;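 also: 0 = wells with 2.5 mM tranylcypromine and 1 = vehicle-only wells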
CYP2C9 inhib: blockers of cytochrome P450 2C9 activity – biochemical, luminescence, ADME assay, primary screen; P11712; CYP2C9 Supersomes, luciferin-H conversion; inhibition, % at 5 µM; 96,000 tested, 20% active;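 active = blocking of liver enzyme CYP2C9 beyond about 50% at 5 µM, limit read from the data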
Target sequence (P11712 whole entry, looked up): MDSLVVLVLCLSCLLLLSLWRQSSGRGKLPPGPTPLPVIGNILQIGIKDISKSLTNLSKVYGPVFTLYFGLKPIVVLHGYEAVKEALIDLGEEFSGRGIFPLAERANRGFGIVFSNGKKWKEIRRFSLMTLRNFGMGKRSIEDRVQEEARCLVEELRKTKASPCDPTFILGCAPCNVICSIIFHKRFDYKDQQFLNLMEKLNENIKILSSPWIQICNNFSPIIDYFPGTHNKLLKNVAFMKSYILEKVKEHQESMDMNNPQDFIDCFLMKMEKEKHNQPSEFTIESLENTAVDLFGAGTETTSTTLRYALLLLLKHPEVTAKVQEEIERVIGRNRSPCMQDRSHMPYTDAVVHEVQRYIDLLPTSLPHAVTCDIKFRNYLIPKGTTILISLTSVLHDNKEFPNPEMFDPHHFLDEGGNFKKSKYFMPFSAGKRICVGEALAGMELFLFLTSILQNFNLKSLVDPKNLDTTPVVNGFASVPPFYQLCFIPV
CYP2C19 inh: blockers of cytochrome P450 2C19 activity – biochemical, luminescence, ADME assay, primary screen. P33261. inhibition, % at 5 µM. 96,000 tested, 21% active. AID 778, 2007. CYP2C19 Supersomes, luciferin-H EGE luminescence, 30 min;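 active = CYP2C19 inhibition above a set limit at 5 µM in the primary screen, cut at about 50% in these data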;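 also: plate controls were negative control wells for no effect and 2.5 mM tranylcypromine positive control for full effect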
CYP2C9 activ: human CYP2C9 activators, primary screen, biochemical, luminescence | Cytochrome P450 2C9 (Homo sapiens), P11712 | recombinant CYP2C9, luciferin-H conversion; active compounds read high; factor 1 = untreated enzyme, 0 = blocked | activation factor at 5 µM | 96,000 tested, 1.4% active;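 active = activation factor of 2 or more for CYP2C9 at a 5 µM dose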;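 also: 0 = sulfaphenazole-blocked wells and 1 = vehicle-only wells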
sEH inh: soluble epoxide hydrolase inhibitors, primary screen, biochemical, human sEH. Bifunctional epoxide hydrolase 2 (Homo sapiens), P34913. recombinant human sEH enzymatic activity assay. inhibition, % at 2 µM. 91,000 tested, 0.34% active. AID 707, 2007; in the data active = inhibition above about 80%
sEH act: soluble epoxide hydrolase activators, primary screen, biochemical, human sEH; Bifunctional epoxide hydrolase 2 (Homo sapiens), P34913; purified human sEH enzymatic activity, activator screen; activation, % at 2 µM; 91,000 tested, 0.04% active; AID 717, 2007; in the data active = activation above about 37%
The depositor's hits bear a star; x = no result given. Shown are actives, neighbours in structure and some others; about 27% of the full set was active somewhere.

SMILES | CYP2C19 activ | CYP2C9 inhib | CYP2C19 inh | CYP2C9 activ | sEH inh | sEH act
O=C(Nc1c2c(nn1-c1ccc(F)cc1)CS(=O)(=O)C2)C12CC3CC(CC(C3)C1)C2 | 0.9 | 13 | 14 | 0.9 | -17 | 18
COc1ccc(-c2cc(C(=O)Nc3c(C)nn(Cc4ccccc4Cl)c3C)no2)cc1OC | 0.8 | 63* | 15 | 0.4 | x | x
O=S(=O)(c1cccs1)N1CN(Cc2cccs2)c2nc3ccccc3nc21 | 0.1 | 79* | 93* | 0.2 | -1 | 1
Cc1ccc(-c2ccc(/C=N/c3ncn[nH]3)o2)cc1Cl | 1 | -13 | -4 | 1.1 | 7 | -2
Cc1sc2nc(C3CC3)nc(SCC(=O)N3c4ccccc4CC3C)c2c1C (centres undefined) | 0.3 | 99* | 65* | 0 | -2 | 1
COc1ccc(C2CCCN2C(=O)Nc2ccc(Cl)cc2)cc1OC (centres undefined) | 0.3 | 49 | 73* | 0.5 | 95* | -95
CCOC(=O)c1ccc(N2C(=O)c3n[nH]c(C)c3C2c2ccco2)cc1 (centres undefined) | 0.2 | 77* | 81* | 0.2 | -3 | 1
COc1ccc(OC)c(C(=O)c2oc3ccccc3c2NC(C)=O)c1 | 0 | 49 | 98* | 0.5 | x | x
CCc1ccc(NC(=O)N(C2CCC(C)CC2)C2CCN(C(C)=O)CC2)cc1 (centres undefined) | 1 | 7 | -1 | 0.9 | x | x
CCn1c(SCC(=O)Nc2ccc(N(C)C)cc2)nnc1-c1cccc(C)c1 | 0.3 | 86* | 73* | 0.1 | 9 | -7
Cc1ccc(C)c(-c2nc3ccc(N)cc3[nH]2)c1 | 0.5 | 17 | 47 | 0.8 | -11 | 10
C=CCOc1ccccc1CN1CCSCC1 | 0.3 | 10 | 71* | 0.9 | x | x
CCOc1ccccc1OCCOc1ccccc1CC | 0.7 | 2 | 30 | 1 | -10 | 13
O=S(=O)(c1ccc2oc3ccccc3c2c1)N1CCCC1 | x | x | x | x | -2 | 2
CC(=O)Nc1nc(CC(C)C)cc(-c2ccco2)c1C#N | 1.1 | 1 | -11 | 1 | 5 | -2
O=C(C1CCC(CNS(=O)(=O)c2cccc3nsnc23)CC1)N1CC=C(c2ccccc2)CC1 (centres undefined) | 0.1 | 71* | 87* | 0.3 | 12 | -13
O=C1C(Cl)=C(NCCCN2CCOCC2)C(=O)N1CCc1ccccc1 | 0.7 | 78* | 34 | 0.2 | -14 | 13
Nn1c(SCC(=O)NC(=O)NCc2ccco2)nnc1-c1ccc(OC(F)F)cc1 | 0.3 | 31 | 71* | 0.7 | -12 | 10
CC1Cc2ccccc2N1Cc1cc(=O)n2ccsc2n1 (centres undefined) | x | x | x | x | -11 | 8
C/C(=N\NC(=O)c1csc2ccccc12)c1ccc(O)cc1 | 0.2 | -175 | 84* | 2.8* | 8 | -6
C1CCc2c(nnc3c2-c2nonc2CC3)C1 | 0.9 | 12 | 6 | 0.9 | -4 | 2
CC(C)NC(=O)CSc1nnc(-c2ccc(C(C)(C)C)cc2)n1C | x | x | x | x | 0 | -2
COc1ccc(-c2nn(C)c3sc(C(=O)NCc4ccco4)cc23)cc1OC | 1.1 | 2 | -7 | 1 | x | x
O=S(=O)(NCc1ccco1)c1cccc(S(=O)(=O)N2CCOCC2)c1 | 0.5 | -5 | 50* | 1.1 | x | x
COc1cccc2c1C(=O)O/C2=C/c1ccc2c(c1)OCO2 | 0.4 | 55* | 62* | 0.5 | -19 | 18
SMILES | CYP2C19 activ | CYP2C9 inhib | CYP2C19 inh | CYP2C9 activ | sEH inh | sEH act
CCCN(CCC)S(=O)(=O)c1ccc(NC(=O)Cc2cccs2)cc1 | 0.5 | 84* | 50* | 0.2 | 34 | -35
Cc1noc(C)c1C(=O)OCC(=O)Nc1ccccc1Oc1ccccc1 | 0.7 | 50 | 35 | 0.5 | 10 | -10
CC(NC(=O)Nc1nnc(C(F)(F)F)s1)(C(F)(F)F)C(F)(F)F | 0.9 | 66* | 6 | 0.3 | 1 | -1
Cc1cc(C(=O)N/N=C/c2cccc([N+](=O)[O-])c2)c(C)o1 | 0.9 | 10 | 8 | 0.9 | -28 | 24
Cc1noc(NS(=O)(=O)c2ccc(N3C(=O)c4ccccc4C3=O)cc2)c1C | 1 | 16 | -4 | 0.8 | -6 | 0
COc1ccc(N2C(=O)CCC(C(=O)c3ccccc3)=C2C)cc1 | 0.1 | 37 | 95* | 0.6 | x | x
Cc1cc(C)c[n+](-c2nc([O-])sc2C=O)c1 | 1 | 1 | -2 | 1 | 9 | -8
C=CCNC(=O)C(C#N)c1nc2ccccc2nc1N1CCN(Cc2ccccc2)CC1 (centres undefined) | 1 | 9 | 4 | 0.9 | 10 | -9
CCOC(=O)C1C(c2ccccc2Cl)NC(=O)N(C)C1(O)C(F)(F)F (centres undefined) | 1 | 5 | 0 | 1 | -1 | 1
O=C(NCCC1=CCCCC1)C(=O)NCc1ccccc1Cl | 1 | 13 | 2 | 0.9 | 10 | -8
O=C(CSc1nc2ccccc2c(=O)[nH]1)c1cccs1 | 0.6 | 66* | 39 | 0.3 | -8 | 8
CCCOc1ccc2oc(=O)c3c(c2c1)CCCN3C(=O)CN(C)Cc1ccccc1 | 0.4 | 86* | 55* | 0.1 | 6 | -2
O=C(OCc1ccccc1Cl)c1ccccc1C(=O)c1ccccc1 | 0.3 | 39 | 67* | 0.6 | 3 | -5
COc1ccc(NC(=O)CSc2nc3c(c(=O)n2-c2ccc(F)cc2)SCC3)cc1 | 0.6 | 62* | 41 | 0.4 | -1 | 1
COc1ccccc1NC(=O)Nc1ccnn1Cc1cccs1 | 0.4 | 30 | 63* | 0.7 | -13 | 11
O=S(=O)(NC1=NCCC1)c1cccs1 | 0.9 | -7 | 8 | 1.1 | 0 | 1
CCCCCC/C(=N/O)c1ccccn1 | 0.8 | 28 | 20 | 0.7 | 16 | -17
COc1ccc(OC)c(-c2cc(C(=O)Nc3cc(C)n(Cc4ccc(Cl)cc4)n3)no2)c1 | 0.9 | -42 | 12 | 1.4 | -6 | 7
CCOc1ccc(-c2nnc3sc(-c4c(OC)cccc4OC)nn23)cc1 | x | x | x | x | 11 | -8
O=C(c1cccs1)[C@@H]1[C@@H]2C(=O)N(Cc3ccc4c(c3)OCO4)C(=O)[C@@H]2C2c3ccccc3C=CN21 (some centres undefined) | 0.7 | 64* | 30 | 0.4 | -6 | 7
COC(=O)C(C)N(C(=O)c1cccc2ccccc12)c1c(C)cccc1C (centres undefined) | 0.7 | 36 | 26 | 0.6 | -34 | 31
CC(=O)Nc1ccc(-c2nnc(SCc3c(C)cc(C)cc3C)n2C)cc1 | 1 | 15 | 2 | 0.8 | -7 | 9
COC(=O)c1c(NC(=O)Cc2ccccc2)sc(C)c1C | 0.7 | 24 | 32 | 0.8 | -1 | 3
